Our source for the % of control activity and outcome values is PubChem BioAssay AID753 (Emory University Molecular Libraries Screening Center, 2007).

The other results are listed elsewhere or left out. Inconclusive results are not listed. Unmarked numbers belong to inactive results. Activity calls are given as the source filed them.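 The calls were made as follows: active = percent of control activity at or below 60%; inconclusive = HPLC trace unusable from injection failure or solvent front hiding peaks; inactive = the rest, plus ubiquitin peak ratio over a set limit.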

The target of this test is Ubiquitin carboxyl-terminal hydrolase BAP1 (Homo sapiens) (UniProt Q92560). In words: BAP1 ubiquitin ester hydrolysis inhibition – biochemical, Ub-ethyl ester substrate, HPLC readout, orthogonal assay, confirmation (AID 753). The conditions noted are these: purified BAP1, Ub-ethyl ester hydrolysis; at 20 µM, active compounds read low.
Ubiquitin carboxyl-terminal hydrolase BAP1 (Homo sapiens), sequence (Q92560 whole entry, looked up): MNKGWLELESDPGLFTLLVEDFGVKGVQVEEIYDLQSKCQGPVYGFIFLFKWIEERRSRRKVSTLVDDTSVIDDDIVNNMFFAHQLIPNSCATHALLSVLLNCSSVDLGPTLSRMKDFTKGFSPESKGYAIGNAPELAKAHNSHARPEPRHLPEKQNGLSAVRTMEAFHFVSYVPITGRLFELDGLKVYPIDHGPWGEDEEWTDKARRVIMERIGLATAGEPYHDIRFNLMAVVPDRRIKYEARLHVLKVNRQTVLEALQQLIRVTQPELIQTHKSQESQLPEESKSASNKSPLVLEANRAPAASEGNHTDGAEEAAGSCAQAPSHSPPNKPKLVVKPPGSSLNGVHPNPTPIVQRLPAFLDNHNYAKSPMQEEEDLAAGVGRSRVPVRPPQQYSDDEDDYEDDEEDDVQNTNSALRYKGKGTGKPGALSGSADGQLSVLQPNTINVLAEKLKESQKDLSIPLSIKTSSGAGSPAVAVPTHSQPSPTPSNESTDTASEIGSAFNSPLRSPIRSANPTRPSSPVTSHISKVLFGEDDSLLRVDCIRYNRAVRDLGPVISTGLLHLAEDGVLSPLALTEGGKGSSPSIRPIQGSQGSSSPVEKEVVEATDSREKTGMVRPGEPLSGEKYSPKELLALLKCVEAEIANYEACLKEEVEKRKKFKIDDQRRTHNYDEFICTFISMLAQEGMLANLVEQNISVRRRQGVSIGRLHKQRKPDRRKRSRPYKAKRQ

Regarding `N#Cc1c(/N=C/N2CCCC2)oc(-c2ccccc2)c1-c1ccccc1`, the % of control activity was 111%.
Take `CCOc1ccc(CN(Cc2ccco2)C(c2cccs2)c2nnnn2C(C)(C)C)cc1` (configuration not stated): the molecule was called inactive.
As for `CCC(c1nnnn1C1CCCC1)N(Cc1cccs1)Cc1cc2cccc(C)c2[nH]c1=O` (configuration not stated), the % of control activity was 99.7%.
Regarding `Fc1ccc(-c2ccc(-c3nn4c(-c5ccco5)nnc4s3)o2)cc1`, the % of control activity was 106%.
As to `Fc1ccc2nc(Nc3nc4c(s3)CCCC4)sc2c1`, the % of control activity is 142%.
Consider `O=c1c2ccccc2nc(CSc2nnnn2-c2ccccc2)n1-c1ccccc1`, for which the % of control activity is 83.3%.
The same measure, in the same setting: the result for `C=CCn1c2ccccc2c2nnc(SC(CC)C(=O)Nc3nc(C)c(C(=O)OCC)s3)nc21` (configuration not stated) reads 73.6%.
